In the library only some 6.6% were active in any assay of this set; here they are far more common.
TSG101-PTAP inh: blocks PTAP/TSG101 interaction to inhibit HIV-1 budding. Q99816. Fluorescence polarization, FITC-PTAP peptide / Tsg101 binding. Potency, µM (top dose mostly 115 µM), without a hit: top-dose activity change, negative = inhibition, most hits filed as inhibitors. 340,000 tested, under 10 active. AID 493005; active = well fitted inhibition curve with a large enough effect in the main read-out, with a control signal flat, not every such curve was filed as active; inconclusive = small, poorly fitted or top-dose-only effect, or effect the other way, or a change in a side signal; inactive = no such curve, though single readings can be large or run the other way; also: % of control where 0% means no effect
Target sequence (Q99816 whole entry, looked up): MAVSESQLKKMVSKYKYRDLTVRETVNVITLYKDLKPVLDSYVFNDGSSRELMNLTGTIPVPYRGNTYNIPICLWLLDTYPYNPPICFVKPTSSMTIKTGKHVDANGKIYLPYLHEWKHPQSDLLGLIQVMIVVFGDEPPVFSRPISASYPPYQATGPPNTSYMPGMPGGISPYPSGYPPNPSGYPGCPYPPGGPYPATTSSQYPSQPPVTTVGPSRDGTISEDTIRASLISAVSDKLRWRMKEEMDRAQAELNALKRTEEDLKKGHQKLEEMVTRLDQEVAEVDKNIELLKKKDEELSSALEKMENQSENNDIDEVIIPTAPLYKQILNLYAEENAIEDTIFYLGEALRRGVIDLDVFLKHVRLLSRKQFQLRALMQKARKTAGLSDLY
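Steps: Tsg101 binding domain dispensed (10 uM final), compounds pinned in DMSO, FITC-labeled PTAP-motif peptide added (50 nM final); after 20 min binding at room temperature, polarization measured.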
SW480 rerep: induces DNA re-replication in SW480 colon adenocarcinoma cells | SW480 DNA re-replication, Hoechst DNA content imaging, 48 h | Potency, µM (series often up to 46.1 µM), for inactives: top-dose re-replication activation, usual class: activators | 1.8% of 340,000 active; also: % of control where 0% means no effect; nearly all actives have a fitted effect of over 55% in size
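Image-based read-out: total Hoechst fluorescence of nuclei (405 nm excitation, 500-530 nm emission), with hits raising the fraction of high-intensity nuclei. SW480 colon cells incubated 48 hr with compounds at 37 C.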
RGS4 inh: human RGS4 inhibition. P49798. Transcreener GDP fluorescence polarization, RGS4-accelerated GTP hydrolysis. Potency, µM (top dose mostly 114 µM), without a hit: at the highest dose activity change, negative = inhibition, actives largely listed as inhibitors. 0.039% of 390,000 active; also: % is scaled to controls: 0 for no effect and ±100 for the full control effect; nearly all actives have a fitted effect of over 75% in size
Target sequence (P49798 whole entry, looked up): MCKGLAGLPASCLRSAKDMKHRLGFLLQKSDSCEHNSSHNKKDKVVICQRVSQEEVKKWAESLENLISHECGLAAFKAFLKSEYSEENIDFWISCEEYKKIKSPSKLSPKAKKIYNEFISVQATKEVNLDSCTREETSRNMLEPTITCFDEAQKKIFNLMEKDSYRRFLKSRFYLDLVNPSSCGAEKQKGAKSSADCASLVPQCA
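MLSMR compounds (23 nl, pin-transferred) preincubated 10 min at room temperature with a 500nM (2x) first reagent, then RGS4 at 900nM (2x) plus Transcreener GDP mix added; fluorescence polarization (620/688 nm) read before and after 90 min at 30 °C.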
KB-3-1 tox: kills parental KB-3-1 adenocarcinoma cells; KB-3-1 viability, CellTiter-Glo ATP luminescence, 72 h; Potency, µM (top dose mostly 46.1 µM), most hits filed as cytotoxic; 1.4% of 400,000 active; AID 1347075; also: % is scaled to controls: 0 for no effect and ±100 for the full control effect; nearly all actives have a fitted effect of over 60% in size
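Cytotoxicity in the drug-sensitive parental line KB-3-1 was scored as loss of CellTiter-Glo luminescence following 72 h incubation with compound. Values come from curve fitting of normalized concentration-response data.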
MCF10A rerep: induces DNA re-replication in MCF 10a normal breast cells. 2.9% of 350,000 active. Potency, µM (series often up to 46.1 µM), inactives show at the highest dose activity, positive = re-replication, usual class: activators. AID 624296. MCF 10A DNA re-replication, Hoechst nuclear intensity, 48 h; also: % of control where 0% means no effect; nearly all actives have a fitted effect of over 50% in size
KB-V1 cytotox: kills drug-selected multidrug resistant KB-V1 cells; Potency, µM (top dose mostly 46.1 µM), actives largely listed as cytotoxic; 3.4% of 400,000 active; KB-V1 MDR cells viability, CellTiter-Glo, 72 h; also: % is scaled to controls: 0 for no effect and ±100 for the full control effect; nearly all actives have a fitted effect of over 60% in size
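Luminescent ATP read-out (CellTiter-Glo, 10 min) measures survival of drug-selected KB-V1 MDR cells after 72 h, 37 degrees C compound exposure. Medium: phenol-red-free DMEM, 10% FBS. Values from fitted concentration-response curves.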
An asterisk follows results filed as active; i = inactive; ? = inconclusive; / = no result given; [ ] = dose if it differs, or a comment. Unless noted, calls follow the shape of the dose curve; as a rule, active = well fitted curve in the direction sought with a large enough effect; inconclusive = small, poorly fitted or top-dose-only effect, or another doubt; inactive = no such curve, though single readings can be large; an effect the other way counts as inactive or inconclusive. Potency is read from the fitted curve at half-maximal effect.

SMILES	TSG101-PTAP inh	SW480 rerep	RGS4 inh	KB-3-1 tox	MCF10A rerep	KB-V1 cytotox
CCOCCCn1c(SCC(=O)Nc2ccccc2CC)nc2ccccc2c1=O	/	/	39.6%	/	/	/
CCN(CC)S(=O)(=O)c1cc(C(=O)Nc2ccccc2[N+](=O)[O-])ccc1Cl	1.4%	16.4µM*	-18.7%	i	?	?
O=C(C=Cc1cccnc1)c1ccccc1	-0.3%	12.2%	-32.0%	?	?	?
CCOC(=O)N1CCN(Cc2ccc3c(c2)OCO3)CC1	1.1%	-0.7%	12.4%	i	?	i
S=C(NCc1ccco1)Nc1ccc(Cl)cc1	-1.3%	5.2%	-22.0%	i	-0.4%	i
Cc1nc2sccn2c(=O)c1CCN1CCC(=C(c2ccccc2)c2ccc(F)cc2)CC1	/	14.7%	?	/	5.17µM*	/
CCN1C/C(=C\c2cccc([N+](=O)[O-])c2)C(=O)/C(=C/c2cccc([N+](=O)[O-])c2)C1	-2.0%	0.581µM*	-28.6%	0.92µM*	2.59µM*	?
COc1ccc(C2=NOC(C(=O)NCc3ccc(F)cc3)C2)cc1 (stereo unspecified)	-8.6%	3.6%	-21.5%	7.31µM*	?	14.6µM*
CC(=O)Nc1ccc(S(=O)(=O)Nc2ccc(S(=O)(=O)Nc3nc(C)cc(C)n3)cc2)cc1	-7.0%	-29.8%	7.7%	i	-40.2%	i
COc1ccc(C)cc1NC(=O)CNC(c1ccccc1)c1ccc(C)cc1 (stereo unspecified)	-0.1%	2.59µM*	21.2%	4.61µM*	?	i
O=C(Nc1ccc(F)cc1)c1cc(S(=O)(=O)Nc2ccc(F)cc2)cs1	0.5%	23.2%	3.1%	i	43.4%	i
CCCCOc1ccccc1C1CC(=O)Nc2ccc3ccccc3c21 (stereo unspecified)	/	/	5.5%	/	/	/
COC(=O)c1ccc(Cn2c(C)c(C(=O)Nc3cccc(Oc4ccccc4)c3)sc2=O)o1	/	/	/	?	/	11.6µM*
Cc1ccc(NC(=O)c2ccc(F)c(S(=O)(=O)NCCc3ccccc3)c2)cc1F	/	/	-8.8%	/	/	/
Cc1[nH]c2ccccc2c1C(=O)COC(=O)c1c(-c2c(F)cccc2Cl)noc1C	-1.6%	10.1%	-13.4%	?	?	16.4µM*
CC(C)(C)C(=O)N1CCN(S(=O)(=O)c2ccc3c(c2)OCCCO3)CC1	-1.5%	-8.7%	3.0%	14.6µM*	5.9%	?
O=C(Nc1ccc2oc(-c3cccc4c(Br)cccc34)nc2c1)c1ccc(F)cc1	/	/	-2.9%	i	/	i
COc1ccc(C(C(=O)NC2CCCC2)N(CCN(C)C)C(=O)c2snc(C(N)=O)c2N)cc1 (stereo unspecified)	-6.3%	-8.3%	10.5%	i	-2.0%	i
COc1cccc(CNn2c(-c3cccc(C)c3)nc3ccccc3c2=O)c1O	-2.4%	0.7%	-2.1%	i	-2.7%	i
COc1cccc(-c2noc(C3CCCN(C(=O)c4ccccc4OC)C3)n2)c1 (stereo unspecified)	-1.2%	-0.3%	8.2%	i	9.2%	i
CCCNC(=O)c1ccccc1NC(=O)c1ccccc1N(C)S(=O)(=O)c1ccc(C)cc1	0.2%	?	-12.2%	18.4µM*	?	?
O=C1SCCN1N=Cc1ccc([N+](=O)[O-])o1	-3.1%	?	-7.5%	?	?	?
COc1ccc(OC)c(-c2cc(C(=O)Nc3c(C)n(C)n(-c4ccccc4)c3=O)no2)c1	-5.5%	3.0%	25.9%	i	16.0%	23.1µM*
CC(C)CCOc1ccc(-c2c(=O)n(OCc3ccc([N+](=O)[O-])cc3)c3ccccc3[n+]2[O-])cc1	-3.3%	?	-12.5%	i	1.84µM*	?
CS(=O)(=O)c1ccc(NC(=O)COc2ccccc2C(=O)Nc2ccccc2)cc1	/	/	/	i	/	i
SMILES	TSG101-PTAP inh	SW480 rerep	RGS4 inh	KB-3-1 tox	MCF10A rerep	KB-V1 cytotox
CCCCOc1cc(C)nc(NCc2ccccc2)n1	-2.4%	?	-1.9%	10.3µM*	?	?
O=C(Nc1cccnc1Cl)c1cc([N+](=O)[O-])ccc1Cl	0.8%	?	0.5%	i	?	i
Cc1nn(C)c(C(=O)Sc2ccccc2)c1[N+](=O)[O-]	-3.5%	-2.4%	-3.7%	i	68.5%	i
COc1ccccc1CN(Cc1nc2ccccc2c(=O)[nH]1)C(=O)Nc1ccc(C)cc1	-8.4%	1.0%	-9.0%	i	1.8%	20.6µM*
CC(=O)Nc1ccc(-c2ccnc3c2CC(C)(C(=O)NCC2CC2)O3)cc1 (stereo unspecified)	/	/	/	i	/	i
CNC(=S)N/N=C(\C)c1ccc(Cl)c(Cl)c1	-9.6%	-20.8%	1.8%	i	0.4%	?
O=c1[nH]c2ccc(Cl)cc2c(-c2ccccc2)c1N1CCN(c2ccccn2)CC1	-5.1%	?	6.5%	i	23.7%	13µM*
COc1ccc(-c2nn(CC(=O)NCCc3ccccc3)c(=S)n2C)cc1	-0.4%	-3.7%	5.9%	?	14.9%	16.4µM*
Cc1c(C(=O)NCc2cccc(C(F)(F)F)c2)sc(=O)n1Cc1cccc(F)c1	/	/	/	?	/	14.6µM*
CC1CC(C)(C)Nc2ccc(OC(=O)c3ccco3)cc21 (stereo unspecified)	1.4%	?	-11.6%	?	14.6µM*	?
CCCOc1ccccc1-c1nc(SCC(=O)c2ccccc2)n[nH]1	/	/	31.3%	i	/	i
COc1ccc(-c2nc(NC(=O)Cn3cnnn3)sc2C)cc1	-4.3%	2.6%	11.7%	i	2.06µM*	i
CN(C)c1ccc(-c2nc3ccccn3c2/N=C/c2ccc(Br)cc2)cc1	-5.4%	?	-9.4%	14.6µM*	-1.9%	9.2µM*
O=S1(=O)C2CC3C=CC2(O3)C(O)C(Cc2ccccc2)N1Cc1cccc(F)c1 (stereo unspecified)	/	/	-4.9%	/	/	/
